Drawing on PubChem BioAssay (NCI), this text covers growth for 27 molecules.

“And” between values parts separate entries of the source, which are not always exact repeats. Equal entries are not always repeated. The panel holds about 83,000 compounds, 20% with a hit somewhere; the sample as a whole holds those more often.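 How to read the values: 0–100, growth inhibition (40 = 60% inhibited); 0, no net growth; -100 to 0, cell death (-40 = 40% of starting cells died; -100 = all dead).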 The source made the active and inactive calls. Rule for the calls: active = growth percent below 10; inactive = the rest.

One assay has as its system SF-295 CNS. In words: NCI-60 one-dose screen, 48 h (100 = growth as untreated, 0 = no growth, -100 = all killed). Conditions: 10 µM.
As to `C=NCC#N`, the growth is 98.3% (inactive) and 124% (inactive).

As to `COC(=O)C1C(O)C(C)C(O)C(C)/C=C\C=C(C)C(=O)Nc2c(C)c(OC(C)=O)c3c(c2O)C(=O)C(C)=C2OCOC(=C23)C(C)=CC(C)(O)C(O)C(C)C1O` (centres undefined), the growth was 103% (inactive).

`[Cl][Hg][c]1ccc(Cl)s1`: the growth is 100% (inactive).

Regarding `CC(C)c1cc([N+](=O)[O-])cc([N+](=O)[O-])c1O`, the growth was 99% (inactive).

Take `COS(=O)(=O)c1ccccc1`: the growth was 109% (inactive).

Regarding `[O-][n+]1ccccc1S`, the growth is 44.4% (inactive).

For `COC(C(=O)C(O)C(C)O)C1Cc2cc3cc(OC4CC(OC(C)=O)C(OC5CC(O)C(OC)C(C)O5)C(C)O4)cc(O)c3c(O)c2C(=O)C1OC1CC(OC2CC(OC3CC(C)(O)C(OC(=O)C(C)C)C(C)O3)C(O)C(C)O2)C(O)C(C)O1` (centres undefined), the growth is -14.4% (active).

Consider `C/C1=C\[C@H](C)C[C@H](C)OC(=O)C[C@H](c2ccc(O)cc2)NC(=O)[C@@H](Cc2c(Br)[nH]c3ccccc23)N(C)C(=O)[C@H](C)NC(=O)[C@@H](C)C1`, for which the growth is -61.2% (active).

For `Oc1c(I)cc(I)cc1I`, the growth is 110% (inactive).

Turning to `COc1ccc2c(ccc3oc([N+](=O)[O-])cc32)c1`, the growth is -0.437% (active).

With `CC(C)(C)OOC(=O)/C=C\C(=O)OOC(C)(C)C`, the growth is 138% (inactive).

On to `CC12OOC(c3ccccc31)c1c2ccc2ccccc12` (centres undefined), for which the growth was 82.5% (inactive).

As for `COc1cc(/C=C/[N+](=O)[O-])cc(Br)c1OC`, the growth was 78.3% (inactive).

As to `COc1ccc(/C=C\[N+](=O)[O-])cc1OC`, the growth is 60.6% (inactive) and 85.3% (inactive).

Consider `Cc1cc(C(C)(C)c2ccc(O)c(C)c2)ccc1O`, for which the growth was 104% (inactive).

Regarding `O=[P+](O)c1ccccc1`, the growth is 109% (inactive).

As for `O=C(CCl)Nc1ccc(Cl)cc1`, the growth is 68.8% (inactive).

In the case of `Cc1ccc(C(=O)C2C(c3ccccc3)N2C2CCCCC2)cc1` (centres undefined), the growth is 106% (inactive).

Take `COc1ccccc1[As]=[As]c1ccccc1OC` (centres undefined): the growth was -86.4% (active).

As for `COc1cc2c(cc1OC)C13CCN4CC5=CCOC6CC(=O)N2C1C6C5CC43` (centres undefined), the growth is 105% (inactive) and 134% (inactive).

Consider `Cn1c(O)c(N=O)c(=O)n(C)c1=O`, for which the growth is 102% (inactive) and 93.7% (inactive).

As to `N#CCc1ccccc1`, the growth is 104% (inactive).

Regarding `COc1cc([C@@H]2c3cc4c(c(O)c3C[C@H]3COC(=O)[C@@H]32)OCO4)cc(OC)c1OC`, the growth is -22.2% (active).

Turning to `CC[C@@H](C)[C@@H]1NC(=O)C(NC(=O)C(CC(C)C)N(C)C(=O)C2CCCN2C(=O)C(C)O)C(C)OC(=O)C(Cc2ccc(OC)cc2)N(C)C(=O)C2CCCN2C(=O)C(CC(C)C)NC(=O)C(C)C(=O)C(C(C)C)OC(=O)C[C@H]1O` (some centres undefined), the growth is -31% (active).

Regarding `CC[C@@]1(O)C[C@H](OC2CC(N(C)C)C(O)C(C)O2)c2c(cc3c(c2O)C(=O)c2c(O)ccc(O)c2C3=O)[C@H]1C(=O)OC` (some centres undefined), the growth is -81.5% (active).

Consider `O=C(CBr)Nc1ccccc1`, for which the growth is 103% (inactive).

For `S=C=NCCc1ccccc1`, the growth was 115% (inactive).

A further assay deals with SF-539 CNS. Described as above. To be noted: 10 µM.
Regarding `C=NCC#N`, the growth was 88.4% (inactive) and 99.3% (inactive).

In the case of `COC(=O)C1C(O)C(C)C(O)C(C)/C=C\C=C(C)C(=O)Nc2c(C)c(OC(C)=O)c3c(c2O)C(=O)C(C)=C2OCOC(=C23)C(C)=CC(C)(O)C(O)C(C)C1O` (centres undefined), the growth was 100% (inactive).

With `[Cl][Hg][c]1ccc(Cl)s1`, the growth was -3.52% (active).

As to `CC(C)c1cc([N+](=O)[O-])cc([N+](=O)[O-])c1O`, the growth is 101% (inactive).

Regarding `COS(=O)(=O)c1ccccc1`, the growth is 101% (inactive).

In the case of `[O-][n+]1ccccc1S`, the growth is 67.6% (inactive).

For the molecule `COC(C(=O)C(O)C(C)O)C1Cc2cc3cc(OC4CC(OC(C)=O)C(OC5CC(O)C(OC)C(C)O5)C(C)O4)cc(O)c3c(O)c2C(=O)C1OC1CC(OC2CC(OC3CC(C)(O)C(OC(=O)C(C)C)C(C)O3)C(O)C(C)O2)C(O)C(C)O1` (centres undefined), the growth is -78.2% (active).

On to `C/C1=C\[C@H](C)C[C@H](C)OC(=O)C[C@H](c2ccc(O)cc2)NC(=O)[C@@H](Cc2c(Br)[nH]c3ccccc23)N(C)C(=O)[C@H](C)NC(=O)[C@@H](C)C1`, for which the growth is -36.8% (active).

With `Oc1c(I)cc(I)cc1I`, the growth is 102% (inactive).

Turning to `COc1ccc2c(ccc3oc([N+](=O)[O-])cc32)c1`, the growth was -18.7% (active).

With `CC(C)(C)OOC(=O)/C=C\C(=O)OOC(C)(C)C`, the growth is 93.8% (inactive).

Regarding `CC12OOC(c3ccccc31)c1c2ccc2ccccc12` (centres undefined), the growth was 83% (inactive).

For the molecule `COc1cc(/C=C/[N+](=O)[O-])cc(Br)c1OC`, the growth is 28.5% (inactive).

`COc1ccc(/C=C\[N+](=O)[O-])cc1OC`: the growth is 88.1% (inactive) and 59.3% (inactive).

On to `Cc1cc(C(C)(C)c2ccc(O)c(C)c2)ccc1O`, for which the growth is 92.2% (inactive).

In the case of `O=[P+](O)c1ccccc1`, the growth was 104% (inactive).

In the case of `O=C(CCl)Nc1ccc(Cl)cc1`, the growth is 105% (inactive).

Regarding `Cc1ccc(C(=O)C2C(c3ccccc3)N2C2CCCCC2)cc1` (centres undefined), the growth was 99.9% (inactive) and 103% (inactive).

`COc1ccccc1[As]=[As]c1ccccc1OC` (centres undefined): the growth is -91.4% (active).

With `COc1cc2c(cc1OC)C13CCN4CC5=CCOC6CC(=O)N2C1C6C5CC43` (centres undefined), the growth is 96.8% (inactive) and 80.2% (inactive).

For the molecule `Cn1c(O)c(N=O)c(=O)n(C)c1=O`, the growth was 102% (inactive) and 90.7% (inactive).

For `N#CCc1ccccc1`, the growth was 96.5% (inactive).

With `COc1cc([C@@H]2c3cc4c(c(O)c3C[C@H]3COC(=O)[C@@H]32)OCO4)cc(OC)c1OC`, the growth is -18% (active).

Turning to `CC[C@@H](C)[C@@H]1NC(=O)C(NC(=O)C(CC(C)C)N(C)C(=O)C2CCCN2C(=O)C(C)O)C(C)OC(=O)C(Cc2ccc(OC)cc2)N(C)C(=O)C2CCCN2C(=O)C(CC(C)C)NC(=O)C(C)C(=O)C(C(C)C)OC(=O)C[C@H]1O` (some centres undefined), the growth is -70.1% (active).

As for `CC[C@@]1(O)C[C@H](OC2CC(N(C)C)C(O)C(C)O2)c2c(cc3c(c2O)C(=O)c2c(O)ccc(O)c2C3=O)[C@H]1C(=O)OC` (some centres undefined), the growth was -88.5% (active).

Turning to `O=C(CBr)Nc1ccccc1`, the growth is 106% (inactive).

In the case of `S=C=NCCc1ccccc1`, the growth is 29.1% (inactive).
